Source: PubChem BioAssay (NCI)
This is part of a sample that, as a whole, favours compounds with a hit. Of some 83,000 tested, about 20% had one in any assay.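 Testing used 96-well plates and a 48-hour single-concentration exposure. Example: -40 means 40% of the starting cells died.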 A number with no mark means an inactive call. Calls of active or inactive are those of the source. The calls were made as follows: active = growth percent below 10; inactive = the rest.

Experiments:
Experiment in all cases: NCI-60 one-dose screen, 48 h (100 = growth as untreated, 0 = no growth, -100 = all killed)
Details in all cases: 10 µM
EKVX NSCLC = tested on: EKVX NSCLC
SN12C renal = tested on: SN12C renal
UO-31 renal = tested on: UO-31 renal
TK-10 renal = tested on: TK-10 renal
ACHN renal = tested on: ACHN renal
CAKI-1 renal = tested on: CAKI-1 renal
CCRF-CEM leukemia = tested on: CCRF-CEM leukemia
MOLT-4 leukemia = tested on: MOLT-4 leukemia
SR leukemia = tested on: SR leukemia
RPMI-8226 leukemia = tested on: RPMI-8226 leukemia
OVCAR-8 ovarian = tested on: OVCAR-8 ovarian
OVCAR-5 ovarian = tested on: OVCAR-5 ovarian
OVCAR-4 ovarian = tested on: OVCAR-4 ovarian
IGROV1 ovarian = tested on: IGROV1 ovarian
OVCAR-3 ovarian = tested on: OVCAR-3 ovarian
HS 578T breast = tested on: HS 578T breast
NCI/ADR-RES ovarian = tested on: NCI/ADR-RES ovarian
T-47D breast = tested on: T-47D breast
SK-OV-3 ovarian = tested on: SK-OV-3 ovarian
A498 renal = tested on: A498 renal

| SMILES | growth (EKVX NSCLC) | growth (SN12C renal) | growth (UO-31 renal) | growth (TK-10 renal) | growth (ACHN renal) | growth (CAKI-1 renal) | growth (CCRF-CEM leukemia) | growth (MOLT-4 leukemia) | growth (SR leukemia) | growth (RPMI-8226 leukemia) | growth (OVCAR-8 ovarian) | growth (OVCAR-5 ovarian) | growth (OVCAR-4 ovarian) | growth (IGROV1 ovarian) | growth (OVCAR-3 ovarian) | growth (HS 578T breast) | growth (NCI/ADR-RES ovarian) | growth (T-47D breast) | growth (SK-OV-3 ovarian) | growth (A498 renal) |
| --- | --- | --- | --- | --- | --- | --- | --- | --- | --- | --- | --- | --- | --- | --- | --- | --- | --- | --- | --- | --- |
| Nc1cc2c(cc1Cl)-c1ccc([N+](=O)[O-])cc1/C2=N\O | 66% | 88.2% | 33.3% | 48.7% | 63.3% | 55.6% | 28.7% | 37.9% | 10.8% | 44.7% | 99.5% | 145% | 88.9% | 57.1% | 86.6% | 106% | 95.1% | 101% | – | – |
| COc1cc(C(=C2O[C@@H]([C@H]3COC(C)(C)O3)[C@H]3OC(C)(C)O[C@@H]23)c2cc(OC)c(OC)c(OC)c2)cc(OC)c1OC | 98.5% | 92.9% | 95.8% | 111% | 99.8% | 107% | 103% | 99.8% | 90.6% | 88.1% | 108% | 90.8% | 108% | – | 112% | – | 91.7% | 95.7% | 116% | – |
| O=C(/C=C/c1cc2ccccc2[nH]c1=O)c1ccc2c(c1)OCO2 | 95.9% | 93.5% | 63.7% | 97.3% | 103% | 118% | – | 66% | 52.5% | – | 96.1% | 104% | 88% | 92.5% | 102% | 93.8% | 105% | 72.2% | 102% | 97.6% |
| O=C1C(=O)c2ccccc2C(O)=C1CCCc1ccc(C2CCCCCC2)cc1 | 24.9% | 53.4% | 24.2% | 61% | 38.6% | -34.2% (active) | 34.7% | 49.2% | 38% | – | 46.8% | 82.6% | 20.9% | 21% | 51.5% | 115% | – | 29% | 48.8% | – |
| CN(C)CCCn1c(=O)c2ccccc2c2cnc3[nH]ccc3c21 | 10.5% | 10.2% | 0.877% (active) | 8.77% (active) | -1.65% (active) | 22.5% | 18.6% | -5.39% (active) | -35% (active) | -23.6% (active) | 6.28% (active) | 19.5% | 2.71% (active) | 9.28% (active) | 17.9% | 24.8% | 26.5% | -11.3% (active) | 4.51% (active) | – |
| CC(C)N(CCNc1nc(C(Cl)(Cl)Cl)nc2cc(Cl)ccc12)C(C)C | 8.11% (active) | 17.9% | -29% (active) | -84.3% (active) | -36.2% (active) | -84.1% (active) | -8.62% (active) | -21.4% (active) | -28.4% (active) | 3.61% (active) | -73.9% (active) | -11.1% (active) | 7.56% (active) | -38.4% (active) | -37.5% (active) | 12% | – | 5.12% (active) | -27.6% (active) | – |
| O=C(CC(c1ccccc1)N1CCOCC1)c1ccccc1 (stereo unspecified) | 89.3% | 88.5% | 75.7% | 99.7% | 103% | 98.8% | 79.6% | 82.3% | -32.7% (active) | 5.15% (active) | 96.6% | 79.3% | 98.3% | 97.4% | 94.7% | – | 91.2% | 72% | 104% | – |
| Cc1cn(C2CCCCO2)c(=O)nc1NO (stereo unspecified) | 92.9% | 103% | 101% | 103% | 110% | 108% | 102% | 99.1% | 116% | 111% | 101% | 109% | – | 113% | 109% | 86.8% | 107% | 105% | 119% | – |
| CCN(CC)Cc1cc(Nc2ccnc3cc(Cl)ccc23)ccc1OC | 97.2% | 91.2% | 55.9% | 94.9% | 97% | 102% | 69.1% | 78.9% | 83.2% | 72.2% | 91.7% | 109% | 68.2% | 94.5% | 93.6% | – | 89.5% | 102% | 102% | – |
| COc1ccc(/C(=C2/O[C@@H]([C@H]3COC(C)(C)O3)[C@H]3OC(C)(C)O[C@@H]23)c2cc(OC)c(OC)c(OC)c2)cc1O | 101% | 84.5% | 123% | 117% | 49.5% | 111% | 60.8% | 60.5% | -13.6% (active) | 36.4% | 96.1% | 92.9% | 106% | 92.6% | 58.3% | – | -10.5% (active) | 115% | 90.1% | – |
| CCN(CCCCCCCCCCN1CC(=O)N(CCCCCCCCCCN(CC)Cc2ccccc2OC)CC1=O)Cc1ccccc1OC | -0.258% (active) | 9.4% (active) | -74.8% (active) | 10.1% | 3.48% (active) | -12.8% (active) | -25.5% (active) | -32.7% (active) | -61.3% (active) | -70.2% (active) | -77.1% (active) | 8.29% (active) | 10.2% | -66.3% (active) | -62.6% (active) | – | – | -66.5% (active) | -38.5% (active) | – |
| Cc1ccc(NC(=O)CSc2nc3ccccc3c(=O)n2CCc2ccccc2)c(C(=O)O)c1 | 73.4% | 96.6% | 78.5% | 117% | 91.1% | 81.5% | – | – | – | – | 100% | 111% | 103% | – | 115% | 106% | 118% | 96.2% | 93.6% | 87% |
| CNc1ccc(CSc2ccc(C)cc2)cc1 | 102% | 29.4% | 24.1% | 86.1% | 108% | 73.2% | 43.7% | 82.6% | 80.4% | 20.8% | 91.1% | 101% | 34% | 78.6% | 90.6% | 95.8% | 92.1% | 64.5% | – | – |
| CCC1(C(C)C)NC(=O)NC1=O (stereo unspecified) | 99.4% | 88.1% | 82.1% | 113% | 99.9% | 104% | 92.4% | 101% | 90.2% | 91.8% | 104% | 89.3% | 103% | 112% | 115% | – | 99.5% | 97% | – | – |
| COc1cc(/C(=C2/O[C@@H]([C@H]3COC(C)(C)O3)[C@H]3OC(C)(C)O[C@@H]23)c2ccc3ccccc3c2)cc(OC)c1OC | 53.7% | 24.8% | 46.8% | 22.7% | 0.857% (active) | 38.7% | 82.2% | 62.4% | 51.4% | 36.8% | 18.9% | 38.2% | 25.7% | 21.4% | -6.76% (active) | – | – | – | 51.4% | – |
| O=[P@@]1(c2ccccc2)O[C@H](COCc2ccccc2)[C@@H](OCc2ccccc2)[C@H](OCc2ccccc2)[C@H]1O | 70.7% | 82.9% | 90.5% | 76% | 78.7% | 72.8% | 92.3% | 94.3% | 103% | 89.6% | 45% | 99.3% | – | – | 59.5% | -10.7% (active) | 73.4% | 72.8% | 38.7% | – |
| CC1(C)CCC(=NNC(N)=S)CC1 | 90% | 105% | 83.9% | 75.9% | 99.7% | 96.2% | 30.3% | 99.8% | 116% | 103% | 100% | 109% | 112% | 116% | 112% | 103% | 105% | 95.2% | 117% | – |
| COc1ccc(Cl)cc1C(=O)Nc1nc2ccc(Cl)cc2s1 | 76.2% | 91.7% | 58.2% | 127% | 85.9% | 84.4% | 86.4% | 95.6% | 87.7% | 80.5% | 88.9% | 124% | – | 65.9% | 103% | 102% | 102% | 47.2% | 91.9% | – |
